Data as given in PubChem BioAssay AID1745850 (National Center for Advancing Translational Sciences (NCATS), 2022).
About 260 (12%) of roughly 2,100 compounds were called active. Not shown: some 58% with an inconclusive outcome. The call rests on the fitted dose curve; in most records, active means well fitted cell-killing curve with a large enough effect; inconclusive means small, poorly fitted or top-dose-only effect, or effect the other way; inactive means flat fitted curve, though single readings scatter. This is one part of the list. Entries that show only a call come without a potency.

Assay: Viability Counterscreen for Confirmatory qHTS for Inhibitors of ATXN expression; further: nearly all actives have a fitted effect of over 50% in size
Settings: HEK-293 ATXN2-luc cells viability, CellTiter-Fluor, 24 h
Excerpt: PI: Daniel Scoles Ph.D. University of Utah School of Medicine, Salt Lake City, Utah MLPCN Grant: NS073009 Spinocerebellar ataxia type 2 (SCA2) is a multisystem neurodegenerative disease caused by a dominantly acting mutation leading to expansion of a polyQ domain in the ataxin-2 protein (ATXN2). SCA2 patients develop progressive ataxia and later lose function in other neuronal systems. Prominent parkinsonian signs develop in some patients. Like many neurodegenerative disorders, no symptomatic or disease-modifying treatments are known. The primary objective of the proposed research is to identify compounds inhibiting ATXN2 expression and to test them for efficacy in SCA2 mouse models. We have developed a cell-based assay paired with an in vivo mouse model using identical luciferase expression constructs. This approach takes advantage of an ATXN2-luciferase transgene, with the luciferase gene flanked by the upstream and downstream portions of the ATXN2 gene. Here we describe a 5-7 dose quantitative high thoroughput screen (qHTS) for compounds lowering ATXN2 expression. We screened the NIH Molecular Libraries Small Molecule Repository (MLSMR) and NCGC's mechanistically annotated (MIPE) and drug repurposing (NPC) collections of compounds for lowering expression of an ATXN2-luciferase reporter in HEK-293 cells. The assay is a multiplexed cell viability assay to ensure target reduction in the absence of cytotoxicity. Secondary qHTS assays included a CMV-luciferase reporter expressed in HEK-293 cells as well as a biochemical assay using recombinant luciferase to detect inhibitors of the reporter enzyme. Compounds that inhibit ATXN2 expression but is not cytotoxic were selected for confirmatory and secondary screens.
PROTOCOL TABLE (as described by Inglese J, Shamu CE and Guy RK. 2007) SEQUENCE No. (e.g., 1, 2, 3, etc.); […] (e.g., Cells, Incubation, Reagent, etc.); VALUE; DESCRIPTION. 1; Cells; 4 uL; white, solid bottom, 1536-well Greiner assay plate. 2; Incubation; 2 hr; 37 degree C in 5% humidified CO2. 3; Compounds; 23 nL; Kalypsis pintool (Wako USA) equipped with a 1536-well pin head. 4; Incubation; 24 hr; 37 degree C in 5% humidified CO2. 5; Reagent; 1 uL; Gly-Phe-7-Amino-4-trifluoromethylcoumarin. 6; Incubation; 30 min; 37 degree C in 5% humidified CO2. 7; Detection; Fluorescence; ViewLux plate reader (PerkinElmer). 8; Reagent; 3 uL; SteadyGlo luciferase solution (Promega). 9; Incubation; 5 min; room temperature. 10; Detection; Luminescence; ViewLux plate reader (PerkinElmer). NOTES (numbers refer to Sequence numbers above) 1. S2 cells expressing ATXN2-luciferase reporter were suspended in phenol-red free DMEM and dispensed in assay plates using a Multidrop Combi dispenser (Thermo Fisher Scientific). Wells containing medium only were plated on each plate, and values were used to normalize (100% inhibition) in the luciferase and CellTiter-Fluor assays. 2. Assay plates were incubated. Evaporation was prevented by covering assay plates with metal lids containing holes to allow gas diffusion. 3. Compounds were added in a dose response manner with the final concentrations of 57, 11.4, 2.28, 0.46, 0.091, 0.018, 0.0037 uM. Vehicle-only plates, with DMSO being pin-transferred to columns 5-48, were inserted uniformly at the beginning and the end of each library to monitor and record any shifts in assay performance. 5. 125 uM Gly-Phe-7-Amino-4-trifluoromethylcoumarin (MP Biomedicals) working concentration was used at a final concentration of 25 uM. 7. To assess cell viability; the assay plates were read using the ViewLux high-throughput CCD imager (PerkinElmer), wherein single end-point fluorescence measurement was acquired (excitation 405/10; emission 540/25 nm). 8. Detection reagent SteadyGlo Luciferase (Promega) was added to the assay plate. 10. Luminescence is then measured on the ViewLux imager equipped with a clear emission filter using a 2 sec exposure. […]
Potency means the concentration at half of the fitted maximal effect.

SMILES | Potency
Cc1cccc(OCCCC(=O)Nc2nccs2)c1 | inactive
O=C(Nc1ccc(Br)cc1)c1cccc(OC(=S)N2CCOCC2)c1 | inactive
CC1CCN(Cc2c(C(=O)N/N=C/c3cc(Br)ccc3O)nnn2-c2nonc2N)CC1 | inactive
CCCc1nc2c(c(=O)c3ccccc3n2C)c(=O)n1C1CCCCCC1 | 28.2 µM (active)
Oc1c(C(c2ccccn2)N2CCC(Cc3ccccc3)CC2)cc(Cl)c2cccnc12 (stereo unspecified) | 25.1 µM (active)
CCN(CC)CCNc1ccc(CO)c2sc3ccccc3c(=O)c12 | 20 µM (active)
Cc1cc(OCC(=O)NC(C)c2ccccc2)ccc1[N+](=O)[O-] (stereo unspecified) | inactive
Cn1c(SCc2ccc(C(C)(C)C)cc2)nnc1C1COc2ccccc2O1 (stereo unspecified) | inactive
COc1ccc(CCNC2=C(Cl)C(=O)N(Cc3ccccc3)C2=O)cc1OC | inactive
COc1ccc(-c2cc(CNc3nc(NC(C)C)nc4cc(-c5ccccc5)sc34)on2)cc1 | 22.4 µM (active)
COc1cc(C(=O)N/N=C(\Cc2ncc[nH]2)c2ccccc2)cc(OC)c1OC | inactive
O=C(NC(Nc1ncc(S(=O)(=O)c2ccc([N+](=O)[O-])cc2)s1)(C(F)(F)F)C(F)(F)F)c1ccc(Cl)cc1 | 10 µM (active)
c1ccc2c(c1)c1c(c3ccccc32)CN2CCCC2C1 (stereo unspecified) | inactive
Cc1ccc2nc3cc([N+](=O)[O-])cc([N+](=O)[O-])c3cc2c1 | 17.8 µM (active)
Nc1ccc2c(c1)OC1(CCCC1)O2 | inactive
O=C(Nc1ccc(Cl)cc1)Nc1nc(-c2sccc2Br)cs1 | 10 µM (active)
CSc1sc(-c2nnc(SCC(=O)Nc3ccc(Cl)cc3)n2C)c2c1C=CCC2 | inactive
OC(CNCCc1ccccc1)COc1ccc(OCC(O)CNCCc2ccccc2)cc1 (stereo unspecified) | 22.4 µM (active)
CC1(C)Cc2c(c(N3CCOCC3)nc3sc4c(NN)ncnc4c23)CS1 | 25.1 µM (active)
COc1ccccc1NC(=S)NC(=O)c1ccc(Cn2cc(Br)cn2)cc1 | inactive
CCc1ccc(C(O)c2ncc(-c3cccc(C(F)(F)F)c3)[nH]2)cc1 (stereo unspecified) | inactive
COc1cc(NC(=O)c2cc(-c3ccccc3)nc3c2cnn3C(C)C)cc(OC)c1OC | inactive

SMILES | Potency
CC1(C)COCN1S(=O)(=O)c1ccc(C(=O)Nc2nnc(-c3ccc(Cl)s3)o2)cc1 | inactive
Cc1sc2nc(CN3CCCC3)nc(N3CCC(C(N)=O)CC3)c2c1C | inactive
CCOc1ccccc1NC(=O)CCCc1nc2ccccc2c(=O)[nH]1 | inactive
Cc1ccc(-c2nc3ccc(Cl)cn3c2CC(C)(C)C)cc1 | inactive
Cc1ccc(-c2csc(N3CCN(c4cc5c(cc4Cl)nc(-c4ccncc4)n5CCOCCO)CC3)n2)cc1 | inactive
Cc1nc(SC2CC(=O)N(c3ccccc3)C2=O)n[nH]1 (stereo unspecified) | inactive
COc1ccc(/C(N)=N/OC(=O)N2CCOCC2)cc1 | inactive
COc1cc(C#Cc2c(-c3cncn3C)n(C)c3ccc(-c4cnc(N5CCOCC5)nc4)cc23)cc(OC)c1 | inactive
CC1CCN(C(=O)c2cc3nc(-c4ccccc4)cc(-c4ccccc4)n3n2)CC1 | inactive
Cc1ccc(/C=C2\SC(=S)N(CCCC(=O)Nc3ccc(O)cc3)C2=O)cc1 | inactive
COc1cc(C#Cc2c(-c3cncn3C)n(C)c3ccc(-c4ccc(CN5CCOCC5)cc4)cc23)cc(OC)c1 | inactive
Cc1ccc(CN(C)C(=O)CN2C(=O)NC(c3ccccc3)(c3ccccc3)C2=O)c(C)c1 | inactive
O=C(CN1c2cccc3cccc(c23)S1(=O)=O)NCc1ccc(Cl)cc1 | inactive
O=[N+]([O-])c1ccc(NC(c2ccccc2)c2ccc3cccnc3c2O)cc1 (stereo unspecified) | 7.94 µM (active)
Cc1cccc(NC(c2ccc(C)s2)c2ccc3ccc(C)nc3c2O)n1 (stereo unspecified) | 25.1 µM (active)
O=C(CCc1ccccc1)N/N=C/c1cc(Br)ccc1O | inactive
NC(N)=N/N=C/c1ccc(Cl)c(Cl)c1 | 28.2 µM (active)
CC1(C)Cc2ccccc2C2=NNC(=O)C2=N1 | 28.2 µM (active)
COc1cc(C=CC(=O)c2cc(OC)c(OC)c(OC)c2)cc(OC)c1OC | 17.8 µM (active)
O=C(NN=C1CCCC1)c1cc(-c2ccc(F)cc2)nc2ccccc12 | inactive
COCC(C)n1c(C)cc(C(=O)COC(=O)c2cccn2C)c1C (stereo unspecified) | inactive
CCN(CC)CCn1nc2c3c(cccc3c1=O)-c1ccccc1-2 | 14.1 µM (active)

SMILES | Potency
[O-][n+]1c2ccccc2cc2ccccc21 | inactive
Cc1ccc(-c2c(C#N)c(N)n3c(nc4ccccc43)c2C#N)cc1 | inactive
O=C(CCc1ccccc1)NNC(=O)c1cc(Cl)ccc1O | inactive
CN(C)CCC(c1ccc(Br)cc1)c1ccccn1 (stereo unspecified) | inactive
O=C(Nc1c(Cl)cccc1Cl)Oc1cccc2cccnc12 | inactive
Cc1ccc(S(=O)(=O)c2cc3cc(Br)ccc3oc2=O)cc1 | inactive
CCN(CC)S(=O)(=O)c1cccc(C(=O)N/N=C(\C)c2ccc(O)cc2O)c1 | inactive
COc1cc(OC)cc(-c2cc3nc(C)c(CCC(=O)NCc4ccccc4)c(C)n3n2)c1 | inactive
COc1ccc(N(C)S(=O)(=O)c2ccc(Cl)c(C(=O)NCCc3ccc(Cl)cc3)c2)cc1 | inactive
CC[C@@H]1C(c2cccc(Cl)c2)=NN(c2ccc(Br)cc2)[C@H]1C(=O)N1CCOC1=O | inactive
Cc1cc([N+](=O)[O-])nn1Cc1ccc(C(=O)N/N=C/c2ccc(O)cc2O)cc1 | 10 µM (active)
O=C(NCc1ccco1)c1ccc(-c2cccc(Cl)c2)o1 | inactive
Cc1nc2ccc(NC(=O)c3cccc(S(=O)(=O)N(C)c4ccccc4)c3)cc2s1 | 3.16 µM (active)
O=C(/C=C/c1ccc(Cl)cc1)Nc1ccc(CN2CCOCC2)cc1 | inactive
Cn1c(CO)cnc1S(=O)(=O)Cc1ccc([N+](=O)[O-])cc1 | inactive
COc1ccc(Cl)cc1S(=O)(=O)N1CCN(C(=O)c2n[nH]c(=O)c3ccccc23)CC1 | inactive
COc1ccc(C2CC(c3cccc(Br)c3)=NN2c2ccc(S(N)(=O)=O)cc2)cc1 (stereo unspecified) | inactive
Cc1nnc(SCC(N)=O)n1CC1CCCO1 (stereo unspecified) | inactive
CC(C)(C)NCC(=Cc1ccccc1)C(=O)c1ccccc1 | 3.55 µM (active)
Cc1ccc(OCCNC(=O)c2cncc(Br)c2)cc1C | inactive
Cc1ccc(S(=O)(=O)Nc2cc(Cl)c(O)c3ncccc23)cc1 | 10 µM (active)
O=C1C=C(Nc2ccccc2O)c2ccccc2C1=O | 20 µM (active)
